Reference: PubChem BioAssay (NCATS)
Unmarked numbers belong to inactive results. Inconclusive results are not listed. Activity calls are given as the source filed them. Unless noted, calls come from the whole dose curve; as a rule, active = well fitted curve in the direction sought with a large enough effect; inconclusive = small, poorly fitted or top-dose-only effect, or another doubt; inactive = no such curve, though single readings can be large; an effect the other way counts as inactive or inconclusive.

Columns and labels:
[1] = molecular target: Lysosomal acid glucosylceramidase (Homo sapiens) (UniProt P04062); test: Glucocerebrosidase-p2 (AID 348; in the data active = potency below about 10 µM; note: potency is the fitted concentration of half-maximal effect); conditions: purified GBA, blue fluorogenic substrate, 40 min
Summary of the method: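 Normal human glucocerebrosidase (0.2 nM) with blue fluorogenic substrate (80 uM final) in citrate/phosphate pH 5.9 with 10mM sodium taurocholate, 0.01% tween-20; 40 min RT, NaOH/glycine stop; fluorescence Ex 365/Em 440; AC50 from a titration from 0.6 nM upwards.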

[2] = AP1 Signaling Pathway (AID 357; active = well fitted curve in either direction with a large enough effect, not every such curve was filed as active; note: % is set by controls: 0 for no effect and ±100 for the full control effect); conditions: ME-180 AP-1-bla reporter, EGF-induced, beta-lactamase ratio, 5 h; at 7.69 µM (top of the series) unless noted
Summary of the method: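 ME-180 cells with beta-lactamase reporter under AP-1 response element, stimulated with EC50 EGF; compounds tested in titration series, 5 h at 37 °C. CCF4 substrate added 2.5 h at room temperature; 460/530 nm emission ratio gave %activity and AC50.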

[3] = molecular target: Cytochrome P450 1A2 (Homo sapiens) (UniProt P05177); test: p450-cyp1a2 (AID 410; calls by dose curve; note: potency is the fitted concentration of half-maximal effect); conditions: recombinant CYP1A2, luciferin-ME demethylation, luminescence; series mostly up to 57 µM
Cytochrome P450 1A2 (Homo sapiens), sequence (P05177 whole entry, looked up): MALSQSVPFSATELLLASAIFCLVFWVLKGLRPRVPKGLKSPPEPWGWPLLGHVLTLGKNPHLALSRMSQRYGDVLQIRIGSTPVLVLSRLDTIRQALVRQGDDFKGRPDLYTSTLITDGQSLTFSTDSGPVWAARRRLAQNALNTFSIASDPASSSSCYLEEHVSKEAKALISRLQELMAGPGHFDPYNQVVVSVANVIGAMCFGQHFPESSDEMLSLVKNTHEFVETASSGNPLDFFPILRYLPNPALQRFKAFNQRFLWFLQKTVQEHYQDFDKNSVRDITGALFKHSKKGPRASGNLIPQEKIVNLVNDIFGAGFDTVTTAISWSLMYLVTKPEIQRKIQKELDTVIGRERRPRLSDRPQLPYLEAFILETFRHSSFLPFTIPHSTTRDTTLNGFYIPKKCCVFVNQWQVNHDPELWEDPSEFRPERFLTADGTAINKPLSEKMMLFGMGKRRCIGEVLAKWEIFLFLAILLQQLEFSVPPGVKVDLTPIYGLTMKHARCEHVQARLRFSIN
Summary of the method: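 20nM CYP1A2, 100uM Luciferin-ME (=Km), 100mM KPO4; cpd 10 min RT; +NADPH regen, 60 min RT; stop/detect 20 min; luminescence. Normalized to furafylline 57 uM = full inhibition.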

[4] = NFAT Signaling Pathway (AID 444; active = well fitted curve in either direction with a large enough effect, not every such curve was filed as active;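 note: carbachol stimulus at about its EC50 of 1 µM final; % is set by controls: 0 for no effect and ±100 for the full control effect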); conditions: Jurkat NFAT-bla M1, carbachol, beta-lactamase ratio, 5 h; at 7.69 µM (top of the series) unless noted
Summary of the method: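 Jurkat cells carrying an NFAT-driven β-lactamase reporter and co-transfected muscarinic M1 receptor were treated with compound plus carbachol (1 uM final, an EC50 level) for 5 h at 37 °C. CCF4 loading followed for 1 h at RT; 460/530 nm ratio gave %activity.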

[5] = Stat Signaling Pathway (AID 446; active = well fitted curve in either direction with a large enough effect, not every such curve was filed as active;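 note: ME-180 cervical cancer cells given 40 pM IL-6 alongside compound; SIE-controlled beta-lactamase reporter measured as 460/530 nm FRET emission ratio; % is set by controls: 0 for no effect and ±100 for the full control effect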); conditions: ME-180 SIE beta-lactamase reporter, IL-6 stimulated, 5 h; at 7.69 µM (top of the series) unless noted
Summary of the method: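 Emission at 460 and 530 nm (excitation 405 nm) reports SIE-controlled beta-lactamase in ME-180 cells. Cells received compound with 40 pM IL-6 for 5 hrs at 37 C; data scaled between 300 pM IL-6 and 125 nM JAK-inhibitor controls.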

[6] = molecular target: Glucocorticoid receptor (Homo sapiens) (UniProt P04150); test: GR-GFP Redistribution (AID 450;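 active = compounds whose dose series gives a full or clear partial fitted curve of increased nuclear translocation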; note: potency is the fitted concentration of half-maximal effect); conditions: U2OS GR-GFP nuclear translocation, laser cytometry, 2 h
Glucocorticoid receptor (Homo sapiens), sequence (P04150 whole entry, looked up, the tested form may be a part): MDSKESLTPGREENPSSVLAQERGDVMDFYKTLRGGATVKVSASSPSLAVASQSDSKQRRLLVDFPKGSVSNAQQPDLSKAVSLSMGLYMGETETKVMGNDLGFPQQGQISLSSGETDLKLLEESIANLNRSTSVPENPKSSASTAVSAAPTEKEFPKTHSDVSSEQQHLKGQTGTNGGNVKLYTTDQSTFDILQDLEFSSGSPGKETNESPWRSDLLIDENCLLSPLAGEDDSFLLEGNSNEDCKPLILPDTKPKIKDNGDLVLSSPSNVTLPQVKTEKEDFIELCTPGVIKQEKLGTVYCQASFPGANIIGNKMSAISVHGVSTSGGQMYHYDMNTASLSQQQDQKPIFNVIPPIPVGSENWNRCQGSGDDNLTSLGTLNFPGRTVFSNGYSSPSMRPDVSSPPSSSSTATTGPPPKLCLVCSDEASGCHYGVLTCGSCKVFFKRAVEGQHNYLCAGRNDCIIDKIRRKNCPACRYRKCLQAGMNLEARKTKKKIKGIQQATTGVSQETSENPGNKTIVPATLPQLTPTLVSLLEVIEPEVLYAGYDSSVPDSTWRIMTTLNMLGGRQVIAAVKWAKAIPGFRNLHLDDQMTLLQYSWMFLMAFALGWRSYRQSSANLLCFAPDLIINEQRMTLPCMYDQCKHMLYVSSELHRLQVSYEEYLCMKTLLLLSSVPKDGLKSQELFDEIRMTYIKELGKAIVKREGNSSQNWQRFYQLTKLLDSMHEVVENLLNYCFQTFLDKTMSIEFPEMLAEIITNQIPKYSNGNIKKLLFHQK

[7] = molecular target: Glucocorticoid receptor (Homo sapiens) (UniProt P04150); test: GR-EFC Redistribution (AID 451; calls by dose curve; note: potency is the fitted concentration of half-maximal effect); conditions: CHO-K1 GR-EFC translocation, beta-gal luminescence, 2 h
Summary of the method: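 CHO-K1 cells stably expressing nuclear-localized β-gal enzyme acceptor and GR fused C-terminally to the enzyme donor fragment; ligand-driven nuclear translocation restores β-gal by complementation. Compounds titrated up to 46 uM final, 2 h at 37 °C; luminescence read.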

[8] = molecular target: Mitogen-activated protein kinase 10 (Mus musculus) (UniProt Q61831); test: JNK3 AlphaScreen Assay (AID 530; active = well fitted curve in either direction with a large enough effect, not every such curve was filed as active;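 note: kinase came from lysate of stimulated human HepG2 cells; signal reports phosphorylation of biotinylated GST-cJun 1-79 at Ser73 with 10 µM ATP; % is set by controls: 0 for no effect and ±100 for the full control effect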); conditions: JNK3 lysate, c-Jun phosphorylation; series mostly up to 57.1 µM
Summary of the method: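 Biotinylated GST-cJun(1-79) served as substrate for JNK3 in HepG2 lysates stimulated with IL-1beta and TNF-alpha. ATP was 10 uM final, pH 7.6. Ser73 phosphorylation was quantified by AlphaScreen (680 nm excitation).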

[9] = molecular target: Cytochrome P450 2C9 (Homo sapiens) (UniProt P11712); test: qHTS Assay for Inhibitors and Substrates of Cytochrome P450 2C9 (AID 883); conditions: recombinant CYP2C9, luciferin-H luminescence, 60 min; series mostly up to 57.1 µM; note: nearly all actives have a fitted effect of over 60% in size; note: potency is the fitted concentration of half-maximal effect
Cytochrome P450 2C9 (Homo sapiens), sequence (P11712 whole entry, looked up): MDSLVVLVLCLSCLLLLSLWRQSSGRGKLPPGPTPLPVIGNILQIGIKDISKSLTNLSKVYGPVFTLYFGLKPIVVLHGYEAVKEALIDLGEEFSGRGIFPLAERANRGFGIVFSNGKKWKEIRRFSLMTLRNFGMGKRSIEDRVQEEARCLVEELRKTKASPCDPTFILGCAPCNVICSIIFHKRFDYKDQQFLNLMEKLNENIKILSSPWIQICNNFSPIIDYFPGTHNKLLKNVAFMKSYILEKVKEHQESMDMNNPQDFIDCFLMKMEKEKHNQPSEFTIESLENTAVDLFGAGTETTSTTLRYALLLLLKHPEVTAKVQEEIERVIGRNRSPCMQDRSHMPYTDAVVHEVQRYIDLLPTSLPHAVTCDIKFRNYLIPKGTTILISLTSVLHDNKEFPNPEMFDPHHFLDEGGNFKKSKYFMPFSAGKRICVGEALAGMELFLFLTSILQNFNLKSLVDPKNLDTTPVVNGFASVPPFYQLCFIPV
Summary of the method: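 A luminogenic readout tracked human CYP2C9 (10nM) converting deoxyluciferin (100uM, at KM) in 25mM KPO4 during 60 min at 37C with regenerated NADPH. Values normalized to 57uM sulphaphenazole as complete inhibition.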

[10] = molecular target: Dual specificity protein kinase CLK4 (Homo sapiens) (UniProt Q9HAZ1); test: qHTS Assay for Inhibitors of CDC-like Kinase 4 (Kinase-Glo Assay) (AID 1770); conditions: recombinant Clk4, Kinase-Glo ATP depletion luminescence; series mostly up to 66.7 µM; note: nearly all actives have a fitted effect of over 65% in size; note: potency is the fitted concentration of half-maximal effect
Dual specificity protein kinase CLK4 (Homo sapiens), sequence (Q9HAZ1 whole entry, looked up): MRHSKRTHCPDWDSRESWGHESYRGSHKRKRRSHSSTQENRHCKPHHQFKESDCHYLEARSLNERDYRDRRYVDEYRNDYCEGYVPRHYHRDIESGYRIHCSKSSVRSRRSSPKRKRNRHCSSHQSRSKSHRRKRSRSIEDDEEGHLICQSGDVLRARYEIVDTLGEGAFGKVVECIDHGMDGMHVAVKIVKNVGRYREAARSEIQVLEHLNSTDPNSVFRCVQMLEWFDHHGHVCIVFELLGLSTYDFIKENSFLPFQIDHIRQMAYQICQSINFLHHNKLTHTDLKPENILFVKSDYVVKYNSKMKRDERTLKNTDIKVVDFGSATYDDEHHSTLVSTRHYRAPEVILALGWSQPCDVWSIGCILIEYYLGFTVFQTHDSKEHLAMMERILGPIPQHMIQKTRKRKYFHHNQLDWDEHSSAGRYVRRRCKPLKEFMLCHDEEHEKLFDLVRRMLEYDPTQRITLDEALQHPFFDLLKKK
Summary of the method: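 Luminescent ATP-depletion read-out (Kinase-Glo) after 4.5 h room-temperature reaction of Clk4 (25 nM final) with RS peptide (100 uM) and ATP (1 uM), pH 7.5 Tris buffer with MgCl2 and DTT.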

[11] = molecular target: Dual specificity protein kinase CLK4 (Homo sapiens) (UniProt Q9HAZ1); test: qHTS Assay for Inhibitors of CDC-like Kinase 4 (ADP-FP Assay) (AID 1795); conditions: Transcreener ADP fluorescence polarization; series mostly up to 50 µM;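 note: recombinant human CLK4 phosphorylating RS repeat peptide at 1 µM ATP; % is set by controls: 0 for no effect and ±100 for the full control effect; nearly all actives have a fitted effect of over 60% in size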
Summary of the method: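 Kinase activity was measured as ADP production using Transcreener orange tracer (4 nM) and ADP antibody (1 ug/mL) fluorescence polarization, with ADP calculated from a calibration curve. The 1 h reaction contained 6.25 nM Clk4, 1 uM ATP and 100 uM RS peptide at pH 7.5 with Mg2+.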

[12] = molecular target: Ubiquitin carboxyl-terminal hydrolase 1 (Homo sapiens) (UniProt O94782); test: Inhibitors of USP1/UAF1: Pilot qHTS (AID 504865); conditions: purified USP1/UAF1, Ub-rhodamine cleavage fluorescence; series mostly up to 54.9 µM;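 note: rhodamine fluorescence freed from ubiquitin-rhodamine substrate followed over time; top concentration of the series differs between compounds; % is set by controls: 0 for no effect and ±100 for the full control effect; nearly all actives have a fitted effect of over 35% in size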
Ubiquitin carboxyl-terminal hydrolase 1 (Homo sapiens), sequence (O94782 whole entry, looked up): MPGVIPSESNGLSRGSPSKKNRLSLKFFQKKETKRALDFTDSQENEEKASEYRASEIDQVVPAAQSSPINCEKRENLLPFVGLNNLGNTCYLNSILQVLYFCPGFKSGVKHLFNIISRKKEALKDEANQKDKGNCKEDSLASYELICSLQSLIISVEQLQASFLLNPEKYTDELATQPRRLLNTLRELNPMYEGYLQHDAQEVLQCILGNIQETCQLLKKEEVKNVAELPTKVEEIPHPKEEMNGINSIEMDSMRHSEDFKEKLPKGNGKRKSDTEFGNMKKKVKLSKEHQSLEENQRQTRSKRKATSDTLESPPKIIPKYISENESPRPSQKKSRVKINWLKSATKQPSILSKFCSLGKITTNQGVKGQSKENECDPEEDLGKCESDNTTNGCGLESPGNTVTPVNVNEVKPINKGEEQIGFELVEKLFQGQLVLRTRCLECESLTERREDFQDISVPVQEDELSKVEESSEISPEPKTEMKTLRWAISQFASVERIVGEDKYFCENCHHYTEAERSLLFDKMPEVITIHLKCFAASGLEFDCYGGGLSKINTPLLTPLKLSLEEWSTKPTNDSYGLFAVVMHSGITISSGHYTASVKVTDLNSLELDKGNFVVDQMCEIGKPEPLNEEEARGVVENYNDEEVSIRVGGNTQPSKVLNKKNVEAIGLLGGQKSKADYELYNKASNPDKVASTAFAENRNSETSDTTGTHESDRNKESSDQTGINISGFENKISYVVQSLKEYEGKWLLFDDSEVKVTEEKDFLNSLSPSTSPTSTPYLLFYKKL
Summary of the method: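 Deubiquitinase activity followed as kinetic rhodamine fluorescence release from 150 nM Ub-Rho. 1 nM USP1/UAF1 with compound, after 15 min room-temperature preincubation, in HEPES pH 7.8 buffer containing TCEP, EDTA, BSA and Tween-20.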

[13] = Primary qHTS for small molecule stabilizers of the endoplasmic reticulum resident proteome: Secreted ER Calcium Modulated Protein (SERCaMP) assay (AID 1508630); conditions: SH-SY5Y GLuc-SERCaMP (Gaussia luciferase released on ER calcium loss) secretion, thapsigargin, luminescence; series mostly up to 38.4 µM; note: % is set by controls: 0 for no effect and ±100 for the full control effect
Summary of the method: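 The SH-SY5Y reporter protocol was run at 3 concentrations up to 38.3 uM (primary) or 11 concentrations (follow-up): 16 h compound, 100 nM thapsigargin for 4 h, then extracellular luciferase luminescence.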

[14] = molecular target: 3',5'-cyclic-AMP phosphodiesterase 4B (Homo sapiens) (UniProt Q07343); test: qHTS Assay for Inhibitors of PDE-IV (AID 607; active = well fitted activation curve with a large enough effect in the main read-out, with a control signal flat, not every such curve was filed as active; note: % of control where 0% means no effect); conditions: HEK293 ACTOne CNG channel cells, membrane potential fluorescence; series mostly up to 22.9 µM
3',5'-cyclic-AMP phosphodiesterase 4B (Homo sapiens), sequence (Q07343 whole entry, looked up): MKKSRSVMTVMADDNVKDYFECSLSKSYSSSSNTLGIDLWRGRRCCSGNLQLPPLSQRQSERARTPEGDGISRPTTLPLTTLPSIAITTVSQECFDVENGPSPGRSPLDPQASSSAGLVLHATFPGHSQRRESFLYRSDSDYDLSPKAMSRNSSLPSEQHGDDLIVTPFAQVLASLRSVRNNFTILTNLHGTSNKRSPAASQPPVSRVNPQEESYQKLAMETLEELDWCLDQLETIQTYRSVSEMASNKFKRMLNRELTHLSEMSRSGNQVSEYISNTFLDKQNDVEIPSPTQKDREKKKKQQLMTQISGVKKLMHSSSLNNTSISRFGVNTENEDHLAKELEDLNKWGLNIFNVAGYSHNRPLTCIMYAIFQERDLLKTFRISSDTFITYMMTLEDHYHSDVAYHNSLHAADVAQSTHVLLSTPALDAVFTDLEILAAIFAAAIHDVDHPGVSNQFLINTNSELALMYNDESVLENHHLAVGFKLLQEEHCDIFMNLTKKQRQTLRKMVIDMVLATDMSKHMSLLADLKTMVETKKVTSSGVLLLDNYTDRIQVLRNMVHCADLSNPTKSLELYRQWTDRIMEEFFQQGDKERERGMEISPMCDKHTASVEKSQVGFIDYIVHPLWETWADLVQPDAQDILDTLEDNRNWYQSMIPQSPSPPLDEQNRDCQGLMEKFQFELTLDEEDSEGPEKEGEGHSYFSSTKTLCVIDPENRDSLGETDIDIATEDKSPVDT
Summary of the method: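 The readout is membrane depolarisation from a cAMP-sensing CNG channel, detected with a potential dye at ex 535/em 590. Cells were HEK293-derived (endogenous PDE-IV) at 1000 cells/well, titrated up to 22.9 uM final.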

[15] = qHTS Assay for Identification of Small Molecule Agonists for Hypoxia Response Element Signaling Pathway (AID 914; active = well fitted activation curve with a large enough effect in the signal ratio, with a control signal flat, not every such curve was filed as active; the % refers to the signal ratio; note: % of control where 0% means no effect); conditions: ME-180 HRE-bla reporter, beta-lactamase ratio, CoCl2, 17 h; activation: hits give high values
Summary of the method: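 ME-180 cells carrying an HRE-driven beta-lactamase reporter were treated with compounds in a titration series plus an EC50 level of CoCl2 for 17 h at 37 degrees Celsius; CCF4 readout as the 460nm/530nm ratio gave AC50 values.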

[16] = molecular target: Dual specificity protein kinase CLK4 (Homo sapiens) (UniProt Q9HAZ1); test: qHTS Assay for Inhibitors of CDC-like Kinase 4 (ADP-Glo Assay) (AID 1771); conditions: recombinant CLK4, ADP-Glo luminescence; series mostly up to 80 µM; note: nearly all actives have a fitted effect of over 70% in size; note: potency is the fitted concentration of half-maximal effect
Summary of the method: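 25 nM Clk4, 100 uM RS peptide, 1 uM ATP (final); 2 mM MgCl2, 0.5 mM EGTA, 2.5 mM DTT, 0.01% Triton X-100; 1 hr RT. ADP-Glo readout: ATP depletion 45 min, conversion/luciferase 30 min, luminescence.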

[17] = molecular target: Cytochrome P450 3A4 (Homo sapiens) (UniProt P08684); test: qHTS Assay for Activators of Cytochrome P450 3A4 (AID 885); conditions: recombinant CYP3A4, Luciferin-PPXE luminescence, 60 min; series mostly up to 57.1 µM; note: nearly all actives have a fitted effect of over 65% in size
Cytochrome P450 3A4 (Homo sapiens), sequence (P08684 whole entry, looked up): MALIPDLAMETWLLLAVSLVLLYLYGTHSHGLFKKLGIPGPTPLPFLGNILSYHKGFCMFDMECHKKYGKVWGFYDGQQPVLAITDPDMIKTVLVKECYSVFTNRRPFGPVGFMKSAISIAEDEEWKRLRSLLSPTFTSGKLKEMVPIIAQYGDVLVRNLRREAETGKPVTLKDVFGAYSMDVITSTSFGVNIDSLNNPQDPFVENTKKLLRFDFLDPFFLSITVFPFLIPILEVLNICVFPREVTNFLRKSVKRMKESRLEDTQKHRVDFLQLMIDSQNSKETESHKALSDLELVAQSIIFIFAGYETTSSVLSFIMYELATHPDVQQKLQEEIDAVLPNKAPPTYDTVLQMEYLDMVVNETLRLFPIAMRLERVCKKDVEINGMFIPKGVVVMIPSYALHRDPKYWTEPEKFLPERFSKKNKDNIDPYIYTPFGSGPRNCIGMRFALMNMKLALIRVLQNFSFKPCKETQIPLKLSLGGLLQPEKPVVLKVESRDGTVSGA
Summary of the method: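 Activators are scored by enhanced luminescence from CYP3A4 conversion of luciferin-PPXE (25uM, equal to KM) to luciferin, after 60 min at RT with an NADPH-regenerating system.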

[18] = molecular target: Cytochrome P450 3A4 (Homo sapiens) (UniProt P08684); test: qHTS Assay for Inhibitors and Substrates of Cytochrome P450 3A4 (AID 884); conditions: recombinant CYP3A4, Luciferin-PPXE luminescence; series mostly up to 57.1 µM; note: nearly all actives have a fitted effect of over 50% in size; note: potency is the fitted concentration of half-maximal effect
Summary of the method: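 Luminescent readout of luciferin produced by CYP3A4 (20 nM) dealkylation of Luciferin-PPXE, 25 uM (its KM). NADPH-driven reaction ran 60 min at RT after 10 min compound preincubation; data scaled to 57 uM ketoconazole as 100% inhibition.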

[19] = molecular target: Cytochrome P450 2C19 (Homo sapiens) (UniProt P33261); test: qHTS Assay for Inhibitors and Substrates of Cytochrome P450 2C19 (AID 899); conditions: recombinant CYP2C19, luciferin-H EGE luminescence; series mostly up to 57.1 µM; note: potency is the fitted concentration of half-maximal effect; nearly all actives have a fitted effect of over 60% in size
Cytochrome P450 2C19 (Homo sapiens), sequence (P33261 whole entry, looked up): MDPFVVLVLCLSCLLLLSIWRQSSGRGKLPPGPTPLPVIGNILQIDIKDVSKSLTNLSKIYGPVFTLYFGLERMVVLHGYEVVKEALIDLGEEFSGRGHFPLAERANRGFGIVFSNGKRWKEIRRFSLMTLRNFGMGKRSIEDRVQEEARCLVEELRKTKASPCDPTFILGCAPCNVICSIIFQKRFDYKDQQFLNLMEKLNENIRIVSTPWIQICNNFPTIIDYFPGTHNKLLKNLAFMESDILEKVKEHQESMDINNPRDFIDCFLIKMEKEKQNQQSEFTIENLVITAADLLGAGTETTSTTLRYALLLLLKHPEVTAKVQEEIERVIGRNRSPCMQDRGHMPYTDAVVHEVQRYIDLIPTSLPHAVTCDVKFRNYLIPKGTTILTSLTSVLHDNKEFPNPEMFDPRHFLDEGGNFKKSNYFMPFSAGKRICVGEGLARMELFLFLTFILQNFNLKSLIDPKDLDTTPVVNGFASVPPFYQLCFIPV
Summary of the method: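 NADPH-dependent conversion of Luciferin-H EGE (10uM, at KM) by 5nM enzyme in 50mM KPO4, 60 min at 37C following 10 min compound preincubation. Stopped with luciferin detection buffer; luminescence read after 20 min.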

[20] = molecular target: Cytochrome P450 2D6 (Homo sapiens) (UniProt P10635); test: qHTS Assay for Inhibitors and Substrates of Cytochrome P450 2D6 (AID 891); conditions: recombinant CYP2D6, luciferin-ME EGE luminescence; series mostly up to 57.1 µM; note: potency is the fitted concentration of half-maximal effect; nearly all actives have a fitted effect of over 60% in size
Summary of the method: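 Luminescent read-out of luciferin formed by 5 nM human CYP2D6 demethylating 30 uM Luciferin-ME EGE (Km level) over 60 min at room temperature after NADPH regeneration addition. Data normalized to full inhibition by 1.43 uM quinidine.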

| SMILES | Potency [1] | activity change, negative = inhibition [2] [%] | Potency [3] | activity change, negative = inhibition [4] [%] | activity, negative = inhibition [5] [%] | Potency [6] [µM] | Potency [7] [µM] | Potency [8] | Potency [9] | Potency [10] | Potency [11] | Potency [12] | outcome [13] | Potency [14] | activation [15] [%] | Potency [16] | Potency [17] | Potency [18] | Potency [19] | Potency [20] |
| --- | --- | --- | --- | --- | --- | --- | --- | --- | --- | --- | --- | --- | --- | --- | --- | --- | --- | --- | --- | --- |
| O=c1c(-c2cccc(Cl)c2)nc2cncnc2n1Cc1ccccc1 | > 11.4 µM | -3.36 | 1 µM (active) | -0.741 | -3.65 | > 9.22 | > 46 | inactive | 1.26 µM (active) | inactive | inactive | inactive | inactive |  |  |  |  |  |  |  |
| CN(C)c1ccc(-c2ccc3ncnc(N(C)Cc4ccco4)c3c2)cc1 | > 11.4 µM | -28.7 |  |  | -0.793 | > 46 | > 46 | inactive |  | 8.91 µM (active) |  | inactive | inactive | inactive | -3.37 | 7.08 µM (active) |  |  |  |  |
| Cc1cccc(CNc2cc(-c3ccccc3Cl)ncn2)c1 | > 11.4 µM | 13.1 |  | -3.92 | 0.338 | > 46 | > 46 | inactive |  | 28.2 µM (active) |  |  | inactive | inactive |  | 28.2 µM (active) | inactive |  |  |  |
| Cc1noc(C)c1-c1nccc(N2CCN(C)CC2)n1 |  | 16 | 2 µM (active) | -10.9 | 11.7 |  | > 46 | inactive |  | inactive |  | inactive | inactive | inactive |  | inactive |  |  |  |  |
| COc1cccc(-c2nccc(NCCc3c[nH]c4ccc(OC)cc34)n2)c1 | 6.96 µM (active) |  |  | -15.8 | -25.8 |  | > 46 | inactive |  | 25.1 µM (active) |  | inactive | inactive |  |  | 28.2 µM (active) |  |  |  |  |
| COc1ccccc1CCn1c(=O)c(-c2cccs2)nc2cncnc21 | > 11.4 µM | -29.2 | 2 µM (active) | -5.89 | -0.377 | > 9.22 | > 46 | inactive | 2.51 µM (active) | inactive | inactive | inactive | inactive |  |  |  | inactive | 3.16 µM (active) | 2 µM (active) |  |
| COc1cccc(Cn2c(=O)c(-c3cc(F)cc(F)c3)nc3cnc(N4CCOCC4)nc32)c1 | > 11.4 µM |  |  | 5.53 | 24.5 | > 9.22 | > 46 | inactive | inactive | inactive | inactive | inactive | inactive | inactive |  |  |  |  |  |  |
| CCNc1ncc2nc(-c3cc(F)cc(F)c3)c(=O)n(CCC#N)c2n1 | > 11.4 µM | 28.7 |  | -24.5 |  | > 9.22 | > 46 | inactive |  | 31.6 µM (active) | inactive | inactive | inactive | inactive |  |  |  |  |  | 63.1 nM (active) |
| COc1ccc2[nH]cc(CCNc3ccnc(-c4ccoc4)n3)c2c1 | > 11.4 µM | -23 | 0.501 µM (active) | -2.92 | -23.2 | > 46 | > 46 | inactive |  | 14.1 µM (active) |  | inactive | inactive |  |  |  | inactive | 3.16 µM (active) | 0.501 µM (active) |  |
| COc1ccccc1CNc1ncncc1-c1cccc(NS(C)(=O)=O)c1 |  | -18.5 |  | 22.3 | -7.42 | > 46 | > 46 | inactive |  | inactive | inactive | inactive | inactive | inactive |  |  | inactive | 0.251 µM (active) |  |  |
| CCNc1ncc2nc(-c3ccc(F)cc3)c(=O)n(Cc3ccc(F)cc3)c2n1 | > 11.4 µM |  | 20 µM (active) | 18.8 |  | > 9.22 | > 46 | inactive |  | inactive | inactive |  | inactive | inactive |  |  |  |  |  |  |
| Clc1ccccc1-c1cc(NCc2ccccc2)ncn1 | > 11.4 µM | 0.871 | 3.98 µM (active) | 1.92 | 4.36 | > 46 | > 46 | inactive |  | 25.1 µM (active) |  |  | inactive |  |  |  |  | inactive | 7.94 µM (active) |  |
